Compound activity (PubChem BioAssay)
KB-3-1 cytotox: KB-3-1 parental cell cytotoxicity | Potency, µM (titrated, usually from 46.1 µM), most hits filed as cytotoxic | AID 1347075 | KB-3-1 viability, CellTiter-Glo ATP luminescence, 72 h | 1.4% of 400,000 active; note: nearly all actives have a fitted effect of over 60% in size
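Luminescent ATP read-out (CellTiter-Glo) measures survival of drug-naive KB-3-1 cells after 72 h compound exposure at 37 °C. Titration series was screened from lowest to highest concentration, with DMSO vehicle plates as background controls.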
VP16 counter: inhibits Gal4-VP16 luciferase reporter, ROR gamma counter-screen; Potency, µM (series often up to 53.6 µM), most hits filed as inhibitors; 3.5% of 310,000 active; Drosophila S2 Gal4-VP16 UAS-luciferase, luminescence, 20 h;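 note: Gal4-VP16 expression switched on by copper sulfate through the metallothionein promoter; nearly all actives have a fitted effect of over 50% in size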
MCF10A rereplic: DNA re-replication induction in MCF 10a cells; 2.9% of 350,000 active; MCF 10A DNA re-replication, Hoechst nuclear intensity, 48 h; Potency, µM (doses to about 46.1 µM), hits mostly activators; note: nearly all actives have a fitted effect of over 50% in size
SW480 rereplic: inducers of DNA re-replication in SW480 colon cancer cells. SW480 DNA re-replication, Hoechst DNA content imaging, 48 h. Potency, µM (top dose mostly 46.1 µM), hits mostly activators. 1.8% of 340,000 active; note: nearly all actives have a fitted effect of over 55% in size
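First, 250 cells per well were seeded. Next, compound or vehicle (23 nL) was pinned in, plates sat 48 hr at 37 C. Finally Hoechst was added for 40 min before fluorescence scanning.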
KB-V1 cytotox: kills drug-selected multidrug resistant KB-V1 cells | 3.4% of 400,000 active | Potency, µM (highest dose often 46.1 µM), actives largely listed as cytotoxic | KB-V1 MDR cells viability, CellTiter-Glo, 72 h; note: nearly all actives have a fitted effect of over 60% in size
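Readout: CellTiter-Glo luminescence, 10 min after addition. Cells: KB-V1 MDR subline, 72 h at 37 degrees C with compound. Analysis: corrected, normalized data fitted to concentration-effect curves.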
RORg inh: ROR gamma (mouse) transcription inhibition; Potency, µM (titrated, usually from 53.6 µM), actives largely listed as inhibitors; 5.4% of 310,000 active; Drosophila S2 Gal4-RORgamma UAS-luciferase reporter, 20 h; AID 2551; note: nearly all actives have a fitted effect of over 60% in size
Target sequence (P51450 whole entry, looked up, the tested form may be a part): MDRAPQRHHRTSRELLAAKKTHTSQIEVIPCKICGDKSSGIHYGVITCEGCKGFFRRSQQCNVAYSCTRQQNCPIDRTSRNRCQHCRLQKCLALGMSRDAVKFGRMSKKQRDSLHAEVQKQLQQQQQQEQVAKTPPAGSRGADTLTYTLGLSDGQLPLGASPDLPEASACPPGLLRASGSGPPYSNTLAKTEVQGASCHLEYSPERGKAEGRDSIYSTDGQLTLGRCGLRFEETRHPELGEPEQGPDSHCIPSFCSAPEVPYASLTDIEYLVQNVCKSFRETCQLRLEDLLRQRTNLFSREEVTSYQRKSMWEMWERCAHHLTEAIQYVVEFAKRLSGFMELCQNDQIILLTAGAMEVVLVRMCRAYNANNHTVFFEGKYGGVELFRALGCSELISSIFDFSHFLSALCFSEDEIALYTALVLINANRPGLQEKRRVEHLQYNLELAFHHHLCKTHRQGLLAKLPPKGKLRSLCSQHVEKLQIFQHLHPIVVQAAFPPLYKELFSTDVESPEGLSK
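Drosophila Schneider cells stably carrying a metallothionein-driven Gal4 DBD–ROR gamma fusion and a UAS-Photinus luciferase reporter were exposed to compound for 1 hr, then induced with copper sulfate (700 uM final) for 20 hr at ambient temperature before luminescence reading.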
Numbers stand for hits; n = inactive; u = inconclusive; x = no result given; [ ] = another dose, or the depositor's remark. Shown are actives, neighbours in structure and some others; about 10% of the full set was active somewhere. Calls come from the whole dose curve; as a rule, active = well fitted curve in the direction sought with a large enough effect; inconclusive = small, poorly fitted or top-dose-only effect, or another doubt; inactive = no such curve, though single readings can be large; an effect the other way counts as inactive or inconclusive.

SMILES | KB-3-1 cytotox | VP16 counter | MCF10A rereplic | SW480 rereplic | KB-V1 cytotox | RORg inh
COc1ccc(OC)c(S(=O)(=O)Nc2cccc(-c3ccc(N4CCCCC4)nn3)c2)c1 | n | x | x | x | n | x
Cc1cccc(C)c1OCc1cc(C(=O)N2CCC(c3ccncc3)CC2)no1 | n | n | n | u | n | u
COc1cc(/C=N/NC(=O)c2cccc(NC(=O)c3ccccc3C)c2)ccc1O | n | n | u | n | u | n
N/C(=N\OC(=O)c1ccc(Cl)cc1Cl)c1ccccc1 | n | u | n | n | n | 5.01µM
N#Cc1ccc(CN2CC3(CCN(C(=O)c4csnn4)CC3)C2)cc1 | x | n | x | x | x | n
Cc1ccc2nc(SCC(=O)N/N=C/c3ccco3)cc(C)c2c1 | n | n | n | n | n | n
Cc1nn(-c2ccccc2)c2c1C(=O)N(Cc1ccccc1)C(=O)C(C)(C)C2 | n | u | n | n | n | n
COC(=O)c1ccccc1OCC(=O)NC1CCCCC1 | n | n | n | n | u | n
S=c1nc[nH]c2c1ncn2C1CCCO1 (centres undefined) | 4.1µM | n | u | n | u | n
CC(C)CC(NS(=O)(=O)OCC(Cl)(Cl)Cl)c1ccccc1 (centres undefined) | n | n | u | n | 23µM | n
Cc1cccc(Cn2nnc3c2C(=O)c2ccccc2C3=O)c1 | u | n | n | u | 6.3µM | n
Cn1cc([N+](=O)[O-])c(C(=O)Nc2ccc(C(=O)N3CCCCC3)cc2)n1 | 23µM | n | 21µM | 15µM | u | n
COc1ccccc1NC(=S)NCCc1ccccc1 | n | u | n | n | n | 6.31µM
COc1ccc(CNc2ccc(S(N)(=O)=O)cc2)c(OC)c1OC | n | 20µM | n | n | n | u
Cc1cc(N2CCOCC2)nc2ccc(NC(=S)N3CCN(c4ccccc4)CC3)cc12 | u | n | n | u | n | u
CCc1nnc(NC(=O)CSc2nccn2-c2cccc(C)c2C)s1 | u | 18µM | u | u | n | 2.8µM
CC(=NNC1=NCCN1)c1cnn(C2=NCCN2)c1C | n | x | x | x | n | x
CS(=O)(=O)Nc1cccc(-c2cncnc2NCc2ccccc2)c1 | x | n | x | x | x | n
CS(=O)(=O)c1ccc(C(=O)OCc2nnc(-c3ccc(Cl)cc3)o2)cc1[N+](=O)[O-] | n | n | 3.66µM | u | n | 10µM
O=C(COc1ccc([N+](=O)[O-])cc1Cl)N1CCc2ccccc21 | n | x | n | n | u | x
Cc1ccc(NC(=O)c2ncn(CCCN(C)CCc3ccccn3)n2)cc1C | n | x | n | n | n | x
Cn1c(=O)c2ccccc2n(CC(=O)N2CCCc3ccccc32)c1=O | n | n | n | n | n | n
CCn1c(SCC(=O)Nc2nc3c(s2)CCCC3)nnc1-c1ccccc1 | n | n | u | n | n | n
Cc1ccc(C2=C(O)C(=O)C(c3ccc(C)cc3)=C(O)C2=O)cc1 | u | x | u | n | 15µM | x
Cc1cc(C)nc(S/C=C/C(=O)c2ccccc2F)n1 | n | 10µM | 2.6µM | n | u | 7.9µM
SMILES | KB-3-1 cytotox | VP16 counter | MCF10A rereplic | SW480 rereplic | KB-V1 cytotox | RORg inh
COc1ccnc(CS(=O)c2nc3ccc(OC(F)F)cc3[nH]2)c1OC (centres undefined) | x | n | n | n | x | n
COc1cc(C(=O)O/N=C(\N)c2ccccn2)cc(OC)c1OC | n | n | n | n | u | n
CCCCC(=O)O[C@@]1(C(=O)CO)C(C)CC2C3CCC4=CC(=O)C=C[C@@]4(C)[C@]3(F)C(O)C[C@]21C (some centres undefined) | x | n | x | x | x | n
COc1ccc2c(c1)C(=NN)c1cc(OC)ccc1-2 | n | n | n | n | 10.3µM | u
O=C(CSc1ccccc1C(=O)NCc1ccccc1)NC12CC3CC(CC(C3)C1)C2 | u | n | u | u | 5.8µM | n
CCSc1nnc(NC(=O)c2cccc(S(=O)(=O)N(C)c3ccc(C)cc3)c2)s1 | n | u | u | 18µM | 15µM | 16µM
O=C(NC(c1ccccc1)c1cc(Cl)c2cccnc2c1O)c1cccnc1 (centres undefined) | x | 0.794µM | x | x | x | 0.631µM
Cc1cccc(OCCCC(=O)Nc2nc3ccccc3[nH]2)c1 | u | n | n | n | 21µM | 14µM
COc1ccc(C2(CNC(=O)c3ccc(OC)c([N+](=O)[O-])c3)CCCCC2)cc1OC | n | n | n | n | 2.6µM | n[10 µM]
COc1ccc(NC(=O)C23CC4CC(C2)CC(n2cnc(Br)n2)(C4)C3)cc1Cl | n | n | n | n | 9.2µM | n
O=C(O)c1cccc(NC(=S)NC(NC(=O)c2ccccc2[N+](=O)[O-])C(Cl)(Cl)Cl)c1 (centres undefined) | n | n | n | n | n | n
COc1ccc(/C=N/Nc2nc(=O)[nH]nc2C)cc1OC | n | n | u | 2.9µM | n | 11µM
C=C(C)c1nc(Oc2ccccc2)nc(Oc2ccccc2)n1 | u | x | 4.11µM | u | n | x
Cc1cc(/C=C2\Cc3ccccc3C2=O)c(C)n1-c1ccccc1 | n | u | 21µM | u | n | n
Cc1nc(SCC(=O)N2CCN(c3ccccc3)CC2)n[nH]1 | n | n | n | n | n | n
CCN(C(=O)C1CCCN(S(=O)(=O)c2c(C)noc2/C=C/N(C)C)C1)c1cccc(C)c1 (centres undefined) | n | x | x | x | n | x
O=[N+]([O-])c1cc(CN2CCN(c3cccc(C(F)(F)F)c3)CC2)c2cccnc2c1O | 3.7µM | u | n | u | u | 0.11µM
COc1ccc(C(=O)N/N=C/c2cc3ccccc3[nH]c2=S)cc1 | n | 8.9µM | u | n | n | 8.9µM
Cc1cc(NC(=O)Nc2ccccc2F)ccc1Br | u | u | 18µM | u | u | n
COc1ccc(C=C2C(=O)c3ccccc3C2=O)cc1O | n | u | n | n | n | u
Cc1ccccc1C(=O)Nc1nnc(-c2ccncc2)o1 | n | 5µM | n | n | u | 2.8µM
Cc1cc(N/N=C/c2ccc([N+](=O)[O-])o2)nc2ccccc12 | n | u | n | u | u | 11.2µM
C[N+](C)(CCOc1ccccc1)Cc1ccccc1 (tested in a mixture with another compound) | n | n | n | n | n | n
COc1ccc(C)cc1COC(=O)c1[nH]c(C)c(C(C)=O)c1C | n | n | n | n | n | n
Cn1c(=O)cc(OCC(=O)N2CCCc3ccccc32)c2ccccc21 | n | n | n | n | 15µM | n
Cc1ccc(F)cc1NC(=O)COC(=O)c1ccc(S(C)(=O)=O)c([N+](=O)[O-])c1 | u | x | x | x | n | x
CN(C)c1cc[n+](CC(=O)Nc2cc(C(F)(F)F)ccc2Cl)cc1 | n | n | u | u | n | n
COC1=Nc2ccccc2/C=C\c2ccccc21 | u | x | x | x | n | x
CC(C)COn1c(=S)[nH]c2ccccc2c1=O | n | 10µM | n | n | u | 2.24µM
Cc1ccc(Cl)cc1-n1c(=O)c2sc3ccccc3c2n(CC(=O)NC2CCCCC2)c1=O | n | x | x | x | n | x
